Shown are actives, neighbours in structure and some others; about 3.5% of the full set was active somewhere.
Myeloid diff MLP = promotes myeloid progenitor differentiation | ER-HoxA9 myeloid progenitors, lysozyme-GFP differentiation, flow cytometry | calls only at 10 µM | 1% of 360,000 active;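 active = normalized GFP-positive differentiation at or above the plate's own cutoff, the solvent-only control mean plus 3 SD; inconclusive = no clear call, values can overlap the other calls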;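 note: cells exposed to compound for four days before flow analysis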
SKN-1 inh = C. elegans SKN-1 inhibition; C. elegans VP596 Pgst-4::GFP/RFP ratio, acrylamide-induced, 24 h; inhibition, % at 21.8 µM; 0.49% of 360,000 active; AID 624304;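 active = interference check ratio from 0.5 to 1.5 plus GFP to RFP signal ratio inhibition reaching or exceeding a fixed threshold, cut at about 30% in these data, passing the limit was not always enough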
M1 ag = human M1 muscarinic receptor agonism. activation, % at 3 µM. CHO-K1 hM1, Fluo-8 calcium fluorescence, agonist mode; 0% DMSO, 100% acetylcholine EC100. 0.33% of 360,000 active. P11229;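 active = activation above the run's mean compound activation plus 3 SD, cut at about 16% in these data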;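 note: peak over basal fluorescence ratio within a 140 s kinetic read after compound addition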
Target sequence (P11229 whole entry, looked up): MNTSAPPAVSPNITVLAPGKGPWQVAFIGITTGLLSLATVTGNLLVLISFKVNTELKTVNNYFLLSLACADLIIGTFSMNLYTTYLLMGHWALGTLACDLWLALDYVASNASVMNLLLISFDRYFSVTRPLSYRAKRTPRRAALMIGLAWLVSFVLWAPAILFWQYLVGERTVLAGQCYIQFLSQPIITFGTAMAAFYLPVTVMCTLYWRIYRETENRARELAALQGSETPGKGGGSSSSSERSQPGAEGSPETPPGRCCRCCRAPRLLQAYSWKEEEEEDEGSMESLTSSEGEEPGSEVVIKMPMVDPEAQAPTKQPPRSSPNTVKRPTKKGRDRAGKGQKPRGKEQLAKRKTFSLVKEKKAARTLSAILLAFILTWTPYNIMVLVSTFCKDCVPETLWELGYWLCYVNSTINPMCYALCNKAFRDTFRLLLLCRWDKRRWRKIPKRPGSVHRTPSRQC
CHRM1 PAM = positive allosteric modulators of human M1 muscarinic receptor. P11229. CHO-K1 hM1, Fluo-8 calcium fluorescence, ACh EC20; 0% = ACh EC20, 100% = maximal ACh. activation, % at 3 µM. 0.088% of 360,000 active; in the data active = activation above about 19%, passing the limit was not always enough
CHRM1 antagonist = human CHRM1 antagonism. P11229. CHO-K1 hM1, Fluo-8 calcium fluorescence, ACh EC80 antagonist. inhibition, % at 3 µM. 1.3% of 360,000 active;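 active = percent inhibition above its own plate's cutoff, namely the mean of that plate's compound wells plus 3 SD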;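 note: peak over basal fluorescence ratio during 140 s after agonist addition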
ATG4B inh = inhibitors of human ATG4B cysteine protease. Q9Y4P1. ATG4B cleavage of LC3-PLA2, NBD-HPC fluorescence, 1 h. inhibition, % at 8.33 µM. 0.51% of 340,000 active; in the data active = inhibition above about 40%
Each line names hits and unclear results; the compound was inactive in the other large screens.

O=[N+]([O-])c1ccccc1C1Nc2cccc3cccc(c23)N1	none
COc1ccc(Nc2nc(C(=O)NCCCN3CCOCC3)cs2)cc1	SKN-1 inh 33
CC1CCCC(C)N1C(=O)COC(=O)c1c[nH]c2ccccc12 (stereo not drawn)	none
Cc1ccc2c(c1)N(CCCC(=O)Nc1cccc(C(F)(F)F)c1)C(=O)CO2	none
CCCn1c(SCC(=O)N2CCN(C(=O)c3ccco3)CC2)nc2ccccc2c1=O	none
O=c1ccc2cc(S(=O)(=O)Nc3ccc(Br)cc3)ccc2o1	none
CCC(C)N1CCN(C(=O)C2CCN(S(=O)(=O)c3c(C)noc3/C=C/c3ccco3)CC2)CC1 (stereo not drawn)	Myeloid diff MLP inconclusive, CHRM1 antagonist 80
CC1CCN(CC(C)OC(=O)c2ccc3c(c2)OCCO3)CC1 (stereo not drawn)	CHRM1 antagonist 66.6
O=C(CCCn1c(=O)c2sccc2n(CC(=O)OCc2ccccc2)c1=O)NCc1ccco1	CHRM1 antagonist 27.7
C=CCn1c(SCC(=O)N2c3ccccc3Sc3ccccc32)nnc1-c1ccco1	none
COc1cccc(/C=N/n2c(-c3n[nH]c4c3CCC4)n[nH]c2=S)c1OC	CHRM1 antagonist 76
O=C(NCCCn1ccnc1)c1ccc2nccnc2c1	Myeloid diff MLP active
COC(=O)C1=C(C)Nc2nnnn2C1c1cccnc1 (stereo not drawn)	none
CC(Oc1ccc(Cl)cc1)C(=O)NNC(=S)NC(=O)c1ccco1 (stereo not drawn)	M1 ag 51
COC(=O)/C=C\C(C#N)(C#N)N=Cc1ccc(OC)cc1	none (no result: Myeloid diff MLP)
COc1cc(OC)cc(C(=O)NC(=S)Nc2ccc3c4c(cccc24)CC3)c1	Myeloid diff MLP active
CCN1CC=C2C(C#N)=C(N)C(C#N)(C#N)C(CCc3ccccc3)C2C1 (stereo not drawn)	none
CC(=O)c1ccc2c(c1)N(CCCN(C)C)c1ccccc1S2	CHRM1 antagonist 95
CCN(C(=O)c1ccco1)c1nc(-c2ccc(OC)cc2)cs1	SKN-1 inh 46
COc1cccc(-c2nnc(SCC(=O)Nc3ccc(OC)c(OC)c3)n2N)c1	Myeloid diff MLP active
CN1CCN(C2=Cc3ccccc3Sc3cc(F)c(F)cc32)CC1	CHRM1 antagonist 70
C[C@@H]1CCCCO[C@H](CN(C)S(=O)(=O)c2cccs2)[C@H](C)CN([C@@H](C)CO)C(=O)c2cc(NC(=O)NC3CCCCC3)ccc2O1	none (no result: ATG4B inh)
O=C(NCC(c1ccco1)N1CCCC1)c1cccc(NS(=O)(=O)c2ccc(Br)cc2)c1 (stereo not drawn)	CHRM1 antagonist 50.3
COC(=O)CC1(C(=O)OC)Oc2ccccc2C(=O)N1c1ccc(F)cc1F (stereo not drawn)	none
O=C(NCc1ccccc1Br)c1cccc2c1C(=O)c1ccc(N3CCC(Cc4ccccc4)CC3)cc1S2(=O)=O	Myeloid diff MLP active
CC(=O)Nc1ccc2nc3c(=O)n(C)c(=O)n(C)c3nc2c1	Myeloid diff MLP active
COc1ccc(C(c2nnnn2-c2ccc3c(c2)OCCO3)N2CCN(C/C=C/c3ccccc3)CC2)cc1 (stereo not drawn)	CHRM1 antagonist 93.5 (no result: ATG4B inh)
Cc1[nH]c2ccccc2c1SCc1ccccc1	SKN-1 inh 40
O=C(CC12CC3CC(CC(C3)C1)C2)NC(Cc1ccccc1)C(=O)O (stereo not drawn)	none
Cc1ccc(NC2=Nc3ccccc3CS2)cc1	none
CC(=O)NCC(=O)OCC(=O)c1ccccc1	Myeloid diff MLP active
Cc1ccc(CNc2nc3ccccc3n2C)o1	none
N=C(N)SCc1ccccn1	M1 ag 30
O=C1NC(=S)SC1=Cc1ccccc1Cl	none
O=c1cccccc1NN=C1CCCCC1	none
COc1ccccc1NC(=O)Cn1ccn(-c2cccc3ccccc23)c(=O)c1=O	none
C(/C=C/c1ccco1)=N/N1CCN(c2ccccc2)CC1	SKN-1 inh 59
O=S1(=O)N=C(N(CCO)/N=C/C=C/c2ccccc2)c2ccccc21	Myeloid diff MLP active
COc1cccc(OCc2cc(C(=O)NC3CCOCC3)no2)c1	Myeloid diff MLP active
O=C(Nc1ccc(S(=O)(=O)N2CCCCC2)cc1)c1ccc(=O)[nH]c1	none
Cc1c(C(=O)NCc2ccc3c(c2)OCCO3)sc(=O)n1Cc1ccc2c(c1)OCO2	none (no result: ATG4B inh)
CCCn1ncc(CN2CCC(CO)(Cc3ccc(OC)cc3)CC2)c1C	CHRM1 antagonist 42
CCCCCOc1ccccc1C(=O)NCCC(=O)O	SKN-1 inh 38
COC(=O)c1ccc(N2CCN(C(C)=O)CC2)c(NC(=O)c2cccnc2)c1	none
Fc1ccc(OCCCCCn2ccnc2)cc1	M1 ag 35.7 (no result: Myeloid diff MLP)
CCOC(=O)N1CCC(NCCNC(=O)c2cccs2)CC1	M1 ag 31
Nc1ccccc1O	none
O=Cc1ccccc1OCCOc1ccccc1C=O	CHRM1 antagonist 82.3, ATG4B inh 71.0
CCc1cccc(CC)c1NC(=O)CCCSc1nc2ccccc2s1	none
Fc1ccc(C2=CC(c3ccc(Br)o3)n3ncnc3N2)cc1 (stereo not drawn)	none
Cc1ccc(CN2CCC(CNC(=O)C3CCCN(c4ncnc5c4nc4n5CCCCC4)C3)CC2)cc1 (stereo not drawn)	CHRM1 antagonist 97
S=c1nc(-c2ccccc2)c(-c2ccccc2)n[nH]1	none
Cc1ccc(NC(=O)CNC(=O)C23CC4CC(CC(C4)C2)C3)nc1	none (no result: ATG4B inh)
CC1CCC(C(O)(C(=O)O)C2CCCCC2)CC1C (stereo not drawn)	Myeloid diff MLP inconclusive
N#CCSc1ccccc1NC(=O)COc1ccc(-c2nnco2)cc1	Myeloid diff MLP active
C(=C\c1ccccc1)/CN1CCN(C(c2cccs2)c2nnnn2-c2ccc3c(c2)OCCO3)CC1 (stereo not drawn)	CHRM1 antagonist 90.0 (no result: ATG4B inh)
COc1cccc(-c2nc(CS(=O)(=O)CC(=O)NCCCN3CC(C)CC(C)C3)c(C)o2)c1 (stereo not drawn)	Myeloid diff MLP inconclusive, CHRM1 antagonist 41.0
Cn1ccc2c(-c3ccc(C(F)(F)F)cc3)cc3c(c21)C1CCC3O1 (stereo not drawn)	none (no result: ATG4B inh)
COc1ccc(-c2cc(C(=O)N3CCN(c4ncccn4)CC3)c3ccccc3n2)c(OC)c1	none
CCN(CC)CCn1c2ccccc2c2nc3ccccc3nc21	none (no result: Myeloid diff MLP)
N#CCc1ccc(C(=O)c2ccccc2F)s1	Myeloid diff MLP active

High-throughput results from PubChem.
